Hit rate of the full screen: of about 53,000 sequences, about 3,700 (7%) were called active. Only a selection was taken, and actives are over-represented in it overall. Values without a mark were called inactive.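 Rule for the calls: active = gene knockdowns whose robust z-score for IL-1 alpha signal is at least 2 or at most -2, so actives lie on both sides; inactive = the rest.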

The experiment is described as follows: Components of the Cytosolic LPS Sensing Pathway: Gene Identification via Genome-wide siRNA Screen.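 Note: robust z of the log signal after scaling to non-targeting control siRNA wells of the plate.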 The following applies: RAW264.7 macrophages, IL-1a HTRF, actives lie on both sides, screened at 100 nM (by protocol), cells primed 5 h with Pam3CSK4 first. The gist of the method: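 Mouse macrophage line RAW264.7 is transfected with siRNA (100 nM final), grown 48h, primed with TLR ligand Pam3CSK4 5 h and given intracellular LipidA 24 h. IL-1a in supernatant is read by HTRF and viability by luminescence.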
In the case of GGAUUGCUUUUGAGCAACATT against Ccdc125, the z-score is -2.05 (active).

In the case of GGACAGGAUGAGUUUGACATT against Rhou, the z-score is -1.52.

In the case of GGAGGAUAUUGGAACUGCCTT against Lrrc26, the z-score was 0.312.

Take CCCAGUUCUGUCCUACUUATT against Efcab6: the z-score was -2.79 (active).

As to GGAACCUAUUGCUGUUUUATT against Map2k3, the z-score was -0.756.

For GGAGCUGUGCAAGAGGAAATT against Wnt16, the z-score is 1.01.

As to CCCAUGACUAUCCAAACAATT against Kcnmb2, the z-score is -1.52.

On to GGAAGAUAAAUCACAAUCATT against Cdc37l1, for which the z-score was 0.051.

GGAAGACUUUCUGGACAUATT against Sgk2: the z-score is 2.44 (active).

On to GGGAACAUGUUUUACUCUUTT against Zfp521, for which the z-score was 1.63.

In the case of GGAAUCUCACCAAUCCAAATT against Rab14, the z-score is -0.364.

In the case of GGCCAGUGUGUGGUCUAAGTT against Cd1d2, the z-score is 1.89.

Consider GGGAUUUUAUCAUACAAACTT against Ppil4, for which the z-score was 0.774.

For the sequence CCAAGGUACUACUGGGAGATT against Sval3, the z-score is 0.268.

With GGUUGGUCACCUAAUCCAGTT against Aldh2, the z-score is 0.523.

As for GCCGGUAAAAUUAAGGUGATT against Cyp2j9, the z-score was -0.13.

Regarding GGUUCUAGACAAUUACCUGTT against Clic1, the z-score is 2.43 (active).

As for CCCACAGGGAUUUAUUUAUTT against Slc37a1, the z-score is -0.362.

On to GGAACAAAGACUUCAAAGATT against Olfr323, for which the z-score is -0.249.

In the case of CCACCUUUCGUGCAUUAUCTT against Coro6, the z-score is 1.32.

For the sequence GGCGAACAUGCACUUUCACTT against Gramd3, the z-score was -1.28.

Regarding GGCAGAAAAGAUGGAAAAUTT against Evi5l, the z-score is -2.1 (active).

Turning to GCAGUCUUUUGGAUAGGUUTT against Ccni, the z-score is 0.86.

Take GCUAAAGAAAAGUGGAGACTT against Pbdc1: the z-score was 0.165.

Take GGCUAUGUAGAUCUUGUCATT against Cyb5r1: the z-score is -1.09.

In the case of GGCUCAAGCUAUGAAGAGATT against Gstm4, the z-score was -0.195.

GGAAUGUGUCUUCUCAAGUTT against A530021J07Rik: the z-score is 2.35 (active).

CCGACCAUCUGUGGAAAUATT against Samd5: the z-score was 0.227.

Take GGAAAGUGCCAUGAAGACCTT against Dbi: the z-score is -1.42.

Turning to GCCUGACUUUAAUGAAGAATT against Slf2, the z-score is -1.77.

As to CCGUAUAAACAUUUAUGAGTT against Bmp4, the z-score is -0.295.

Take GGAUCACACUAGUAUUUUCTT against Sertad2: the z-score is -0.923.

In the case of GGUGAAAUGAGAAUACUUGTT against Erap1, the z-score is 1.07.

Take GGACAAGAAGGAAAAGAAATT against Brd4: the z-score was -3.25 (active).

Take CGACAUUGAUAUCGUGCGCTT against Gadd45g: the z-score is -0.827.

Turning to GGAAAACUCAUCAUACCAGTT against Ugt3a1, the z-score was 0.737.

On to GGCCCUCAUGAUUGCUAUGTT against Nek8, for which the z-score was -0.722.

GGUUGUGAGCUAACAAUGGTT against B430209F14Rik: the z-score is 1.25.

Consider GCUCAACAGGCUCAACUACTT against Cndp2, for which the z-score is 0.492.

Turning to CGUAGAUCUGGAUUGCUUUTT against Poli, the z-score is 1.74.

Take CGAUAAGAACACCUAUAUUTT against Sf3b1: the z-score was -3.26 (active).

As for GCAAAGAAGCUCUUUAGAGTT against Hoxc5, the z-score is 0.455.

For GGAACUGUGUGUCUUCUCCTT against Kcns3, the z-score was -1.78.

GGACUUCUCCUUUAAUAAUTT against Cox7a2l: the z-score is -0.494.

For GGUGGGAAGAUAGAUAAAATT against Mamstr, the z-score was 3.28 (active).

In the case of GAUGCCUUUUAUGGGUGCATT against Olfr61, the z-score is 0.0552.

As for GUACACCAGUGGAAGCACATT against Sprr2b, the z-score was -1.91.

As to GGAUAUCAGGGUUGUUAAGTT against Txnl4b, the z-score was 0.952.

Turning to CCCAGACCAUACUACGGAUTT against Calb2, the z-score was -1.25.

Turning to GGAACUGCUCGACAAAGCUTT against Primpol, the z-score is -2.53 (active).

Consider GGAGACAUAUGAAGAGAUATT against Lsm3, for which the z-score was -0.702.

On to GGACCUUUAAAGCUAAGCUTT against Ccn5, for which the z-score is -1.4.

Take GGACUCAUUGACUUCAUCATT against Atg12: the z-score is -1.8.

With GGAGGACUUAGAGAGUAUGTT against Ctdp1, the z-score is -0.595.

As for GGAAGGGUUUGUUUGUUUATT against Nkiras1, the z-score was 1.55.

Consider GGAGACACUGAAUGUGACATT against Ttyh1, for which the z-score was -2.03 (active).

GGUAUCAGUAGCUGAUGUGTT against Pde8a: the z-score was 1.36.

As to GCAACCUGUCAUUUUGUGATT against Olfr1134, the z-score is -1.74.

Consider GGAAGCUCUUCAACUCUACTT against Vps4b, for which the z-score was 2.06 (active).

For the sequence GGAUGUGACUCAGAUUGGGTT against Tmem171, the z-score is 0.0209.

Regarding GGAUUAAGUGGUCAAAUGATT against Ugt2b36, the z-score is -0.62.

For GGAGCAAUCUGUUAAACUATT against Vash2, the z-score was 0.318.

Consider GGCCCAUAUUUUAUUACCGTT against Galns, for which the z-score was -1.84.

Consider CGCACUGGAUAAUAUCAGCTT against Dok5, for which the z-score was 0.0135.

In the case of GUUUCCUUGUGCUAAUGUUTT against Olfr1199, the z-score was 1.15.

GCUAAGACAGAACUCUUCUTT against Nap1l5: the z-score is 3.14 (active).

As for GGCCUGUUGAUUGCAUAUUTT against Sppl2a, the z-score is -1.01.

As to GGUGGAAGAGGUCAAAUAATT against Denr, the z-score was 1.05.

GGACUUGAUUGAAGUCAUATT against Tmem132d: the z-score is 0.242.

As to CGUUGUCAUUCACAAGUGATT against Tmprss11e, the z-score was 3.02 (active).

With CCUACUACACCACUUGGGUTT against Dpm2, the z-score was 0.365.

Regarding GGAGAAAGCCAAAUUUAACTT against Slc17a6, the z-score was 0.103.

In the case of GAUGGACAGAAAUCAGGAGTT against Arap1, the z-score is 0.208.

On to CGGCUCGUUGAAGAACAAATT against Afap1, for which the z-score was -1.32.

GGUGCUGUAUUUGAUGUUATT against Nudt6: the z-score was 0.544.

With GCGAGAAAUUACCACCUUCTT against Klhl8, the z-score was -0.516.

GGUGUCCUUUCAAGUUGAUTT against Spg11: the z-score was 2.15 (active).

Take GGUACCUUAAACUCAUGAATT against Ifnb1: the z-score is 0.773.

For the sequence GGCCCUUGUUUAAAGCCAUTT against Asns, the z-score is 0.0954.

For the sequence UGGGAAGGUGCUCACUGAGTT against Dnph1, the z-score is -2.53 (active).

As to GGUUGCACUUUUUCAUAGUTT against Bcl2l2, the z-score is 0.97.

As to CCUAAGCCCUCUAAGGCAATT against Pik3r2, the z-score is -0.753.

Turning to GGUGAACGAUGUCAACUUUTT against Dvl1, the z-score was -0.545.

Consider CCUCCACAUUUAUUUGCUATT against Mbtd1, for which the z-score was 1.23.

In the case of “CCAAGGUCUAAAAAAAUAGTT against Adamts19”, the z-score was -0.907.

On to GGAAGACAACUGAACAUUUTT against Ralgds, for which the z-score was 0.837.

For GGGACCAGAUAGAAAUUAUTT against Arhgef25, the z-score was 0.414.

On to GCUCUGUUCACACGUUUAATT against Arhgap10, for which the z-score was -0.898.

On to GCCGUCUCUGUGUCACAAATT against Sirt1, for which the z-score was -2.19 (active).

As to GGUGGUGAAGCUAAAGCAGTT against Prkaca, the z-score was -1.58.

On to GGAAGGUCAAGUCUUUUCUTT against Tesk1, for which the z-score is 1.46.

In the case of GGUGACAGAUUCUUUGAGGTT against Tti2, the z-score was 0.704.

As for GCUUACAGCACAACAACAUTT against Ubap1, the z-score is -0.00967.

In the case of GCUUUUGUUACAUAAUGCUTT against Tmem237, the z-score is 1.12.

For CCUAAAUUUGACUGUGCCUTT against Nudt10, the z-score is 2.13 (active).

For GCAAAGGAUCGCUUGAAAATT against Mrpl40, the z-score is -1.15.

For the sequence GCAGGCAUCGUGUUUACCATT against Cdh20, the z-score was 1.86.

Turning to GCGAUCAAAAUUGUGUCACTT against Minar2, the z-score is -0.776.

Turning to CCGUGAUCCCUUUUCACCATT against 6030445D17Rik, the z-score was -2.26 (active).

Turning to GCAGAGGAUAUAAAACAAGTT against Pde2a, the z-score was -0.86.

In the case of GGAUGUUUUCCCGACAAGATT against Angptl1, the z-score is -1.27.

Take GGUACAUGAAGAAAAGUAATT against Lrrc19: the z-score is -0.243.

CCCUACACGCAGGAGUUUUTT against Gtf3c1: the z-score is -0.23.

Take GGAUUUAUUUCCGAUUCGATT against Nalcn: the z-score is -0.0152.

Take GAACUCUUCCAGUGGAAGUTT against Dctpp1: the z-score was -1.5.

GGUUCAAUUCAAGUCUUUATT against Olfr195: the z-score was 0.339.

In the case of GGUGGAGAAGCUCAUUGCUTT against Zap70, the z-score was 0.444.

Take CCGUAACCCAGAAAAUGUATT against Eva1a: the z-score was -2.01 (active).

Consider UCAACAGGGCUGAUAUCCCTT against Acsl5, for which the z-score was -1.61.

These data come from PubChem BioAssay AID1508600 (Functional Genomics Laboratory (NCATS/FGL), 2020).
